In PubChem BioAssay:

Tests used:
[1] = tested on: Botulinum neurotoxin type F light chain protease (Clostridium botulinum); assay: Clostridium botulinum type F light chain protease inhibitors, microsphere substrate cleavage, validation (AID 588459); conditions: multiplex microsphere protease substrate cleavage assay, flow cytometry; at 10 µM; hits give high values
[2] = target: Botulinum neurotoxin type A (Clostridium botulinum) (UniProt P0DPI0); assay: BoNT/A light chain protease inhibitors, biochemical, multiplex microsphere flow cytometry, validation set (AID 588460); conditions: at 10 µM, hits give high values
[3] = target: Lethal factor (Bacillus anthracis) (UniProt P15917); assay: Bacillus anthracis lethal factor inhibition, microsphere flow cytometry protease assay, validation at 10 µM (AID 588461); conditions: multiplex microsphere protease cleavage assay, hits give high values

Measured: inhibition

Cc1cc(OCC(=O)C(C)(C)C)c2c(C)c(C)c(=O)oc2c1
inactive: [1] -1.4% | [2] 0.5% | [3] 0.7%

CC1(C)c2ccccc2N2CC(=O)NC21/C=C/c1ccco1 (configuration not stated)
inactive: [1] 3.2% | [2] 0.5% | [3] 0.4%

CCOC(=O)C1=C2c3ccc4ccccc4c3CC(C)(C)N2C(=O)C1=O
inactive: [1] 2.7% | [2] 1.7% | [3] -4.6%

COc1ccc(N2CCN(C(=S)NCc3ccccc3)CC2)cc1
inactive: [1] 2.4% | [2] -0.6% | [3] 2.2%

O=C(O)c1ccccc1Nc1cccc(C(F)(F)F)c1
inactive: [1] -4.2% | [2] -0.9% | [3] 1.9%

COc1ccc2[nH]c(=O)c(CN(C(=O)c3ccco3)C(C)C)cc2c1
inactive: [1] 0.1% | [2] 1% | [3] 2.1%

O=C(/C=C/c1ccccc1)NCC1(c2ccccc2)CCOCC1
inactive: [1] -1.5% | [2] 0.4% | [3] 3%

CCCCC[C@H](O)/C=C/C1=C(CCCCCCC(=O)O)C(=O)CC1
inactive: [1] -0.6% | [2] -0.5% | [3] 2.4%

CC(=O)OCC(=O)[C@@]1(O)CC[C@H]2[C@@H]3CCC4=CC(=O)C=C[C@]4(C)[C@H]3[C@@H](O)C[C@@]21C
inactive: [1] -5.9% | [2] -1.8% | [3] -2.4%
